Source: PubChem BioAssay AID1903 (Southern Research Specialized Biocontainment Screening …, 2009)
About 1,200 (0.39%) of roughly 310,000 compounds were called active. The rule behind the calls is not given here. A selection follows. Measured potencies and affinities stand elsewhere.

molecular target: Large T antigen (Simian virus 40) (UniProt P03070); experiment: SV40 large T antigen inhibitors, biochemical (AID 1903); conditions: SV40 large T antigen ATPase/helicase inhibition assay; at 20 µM; active compounds read high
Sequence (P03070 whole entry, looked up): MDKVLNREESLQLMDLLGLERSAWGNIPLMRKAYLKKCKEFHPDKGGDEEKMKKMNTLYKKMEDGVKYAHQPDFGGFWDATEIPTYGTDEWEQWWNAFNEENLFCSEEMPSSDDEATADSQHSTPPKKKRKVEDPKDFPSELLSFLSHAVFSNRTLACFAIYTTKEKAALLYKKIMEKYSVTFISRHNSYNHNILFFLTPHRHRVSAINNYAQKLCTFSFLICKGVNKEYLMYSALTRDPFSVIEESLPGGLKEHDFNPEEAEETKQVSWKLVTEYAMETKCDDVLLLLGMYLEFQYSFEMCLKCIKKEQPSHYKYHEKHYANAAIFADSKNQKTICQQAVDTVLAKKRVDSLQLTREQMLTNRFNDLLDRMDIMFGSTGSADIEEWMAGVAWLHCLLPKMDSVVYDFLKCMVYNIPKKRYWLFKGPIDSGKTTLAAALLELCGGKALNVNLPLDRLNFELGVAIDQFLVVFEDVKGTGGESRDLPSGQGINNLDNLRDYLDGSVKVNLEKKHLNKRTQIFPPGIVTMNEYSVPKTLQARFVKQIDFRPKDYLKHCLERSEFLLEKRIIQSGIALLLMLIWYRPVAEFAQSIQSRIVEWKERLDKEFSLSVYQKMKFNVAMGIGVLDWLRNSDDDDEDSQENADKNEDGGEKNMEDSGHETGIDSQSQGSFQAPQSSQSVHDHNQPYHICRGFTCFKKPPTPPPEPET

inhibition, inactive:
Cc1c(/C=N/NC(=O)c2cccs2)c2ccccc2n1Cc1ccccc1Cl 14.4%, CN(Cc1ccccc1F)C(=O)c1sccc1-c1ccccc1 20%, CC(C)CNC(=O)NC1(C(F)(F)F)Oc2ccccc2O1 3.66%, CCOC(=O)Cc1csc(NC(=O)NC2(C(F)(F)F)Oc3ccccc3O2)n1 31.1%, O=C(Nc1ccc2c(c1)CCCN2C(=O)c1cccs1)c1c(F)cccc1Cl 13.1%, Cc1c2ccccc2cc[n+]1CCCS(=O)(=O)[O-] 7.97%, CCC(=S)/C=C1\Sc2ccc3ccccc3c2N1CCCS(=O)(=O)O 18.3%, COC(=O)[C@@H](NC(=O)NCc1ccccc1F)C(C)C -2.59%, COc1ccc(C(=O)N2CCN(S(=O)(=O)c3cc(Cl)ccc3OC)CC2)cc1 5.04%, Cc1nn(C)c(C)c1NC(=O)CSc1nc(-c2ccccc2Cl)nc2c1cnn2-c1ccccc1 8.57%, COc1ccc(/C=N/NC(=O)/C(=C/c2ccccc2)CCO)cc1 2.79%, COc1cc(/C=N/NC(=O)/C(=C/c2ccccc2)CCO)ccc1O 29.2%, O=C(COc1ccc(N2CC(C(=O)O)CC2=O)cc1)Nc1cccc(C(F)(F)F)c1 (centres undefined) -0.75%, CCOc1cc(/C=N/NC(=O)COc2nc(C)cc(COC)c2C#N)ccc1O 25.5%, COc1ccc(/C=N/NC(=O)CCc2ccccc2)cc1O 29.5%, COc1ccc(/C=N/NC(=O)CNc2n[nH]c(=O)[nH]c2=O)cc1OC 0.71%, COc1ccc(/C=N/NC(=O)CCc2n[nH]c(=O)[nH]c2=O)cc1OC 9.55%, COc1cc(/C=N\NC(=O)CNC(=O)C(c2ccccc2)c2ccccc2)ccc1O 33.5%, CCOc1cc(/C=N/NC(=O)C(=O)N2CCCC2)ccc1O 29.3%, Cc1cccc(N2CCN(S(=O)(=O)c3ccc4c(c3)CC(C)N4C(=O)C3CC3)CC2)c1C (centres undefined) 4.4%, Cc1cc(OCC(=O)NC2CC2)c2c(C)c(C)c(=O)oc2c1 20.6%, O=C(CN1CCOCC1)Nc1cccc(C(F)(F)F)c1 16.1%, COc1cc(Cl)c(C)cc1NC(=O)CCCn1c(=O)oc2ccccc21 4.1%, O=C(CN1CCOCC1)NNC(=S)Nc1ccccc1 4.41%, CN(CC(=O)Nc1cccc(F)c1)C(=O)c1cccc(S(=O)(=O)N2CCN(c3ccccc3)CC2)c1 6.82%, O=[N+]([O-])C1=C(Nc2cccc3ccccc23)CS(=O)(=O)C1 0.61%, Cc1ccc(NC2=C([N+](=O)[O-])CS(=O)(=O)C2)cc1 2.4%, Cc1ccc(/C=C2/NC(=O)N(Cc3ccccc3)C2=O)o1 9.41%, COC(=O)C1=C(C)N(Cc2ccc(OC)cc2)C(=O)/C1=C\c1ccco1 10.5%, O=C1/C(=C/c2cccnc2)SC(=S)N1c1ccc(F)cc1 21.6%, O=C1N/C(=C/c2ccc(N3CCOCC3)cc2)C(=O)N1Cc1ccc(F)cc1 3.08%, O=C1N/C(=C\c2ccsc2)C(=O)N1Cc1ccc(F)cc1 5.82%, O=C1/C(=C\c2cccnc2)SC(=S)N1c1ccc(F)cc1 9.19%, COc1ccc(CN2C(=O)c3ccccc3C2=O)cc1 5.14%, Cc1ccc(/C=C2/NC(=O)N(Cc3ccc(Br)cc3)C2=O)o1 9.48%, COc1cccc(C(=O)COc2ccc(NC(=O)c3cccs3)cc2)c1 -1.46%, Cc1nn(-c2ccccc2)c(N)c1N=Nc1ccc(Cl)cc1 5.29%, CC(=O)NCCCc1nc2ccccc2n1Cc1cc(C)ccc1C 2.29%, O=C(CN1C(=O)/C(=C/c2ccccc2Cl)SC1=S)NC1CCS(=O)(=O)C1 (centres undefined) 14.6%, O=C(CCCN1C(=O)/C(=C\c2ccco2)SC1=S)Nc1ccc(O)cc1C(=O)O 83.1%, O=C(CCCN1C(=O)/C(=C/c2ccccc2)SC1=S)Nc1ccc(C(=O)O)c(O)c1 11.4%, O=C(CCN1C(=O)/C(=C/c2cccs2)SC1=S)Nc1ccc(C(=O)O)c(O)c1 35%, COc1ccccc1/C=C1\SC(=S)N(CCC(=O)Nc2ccc(C(=O)O)c(O)c2)C1=O 22.1%, O=C(CN1C(=O)/C(=C/c2ccccc2)SC1=S)NC1CCS(=O)(=O)C1 (centres undefined) 15.6%, O=C(CN1C(=O)S/C(=C\c2cccs2)C1=O)Nc1ccc(C(=O)O)c(O)c1 13.4%, O=C(CCCN1C(=O)/C(=C\c2ccccc2)SC1=S)Nc1ccc(O)cc1C(=O)O 11.7%, COC(=O)COc1ccc2occ(C(C)=O)c2c1 -0.85%, COC(=O)c1[nH]c2ccc(F)cc2c1NC(=O)Nc1ccc(OC)cc1 11.4%, CN1CCN(C(=O)CSc2nnc(COc3ccccc3)o2)CC1 6.15%, Cc1ccc2oc3nc(C)c(C(=O)Nc4cccc(C(F)(F)F)c4)cc3c(=O)c2c1 2.24%, Clc1ccc(/C=N/N2CCCCC2)cc1 5.46%, Cc1cc(NC(=O)C(=O)c2c(C)[nH]c3ccccc23)no1 3.99%, CCOc1ccc2nc(NC(=O)CC3Oc4ccccc4NC3=O)sc2c1 (centres undefined) 7.51%, O=C(COC(=O)c1ccccc1SCC(=O)N1CCCC1)NC1CCCCC1 7.38%, CC1(C)CC(=O)C/C(=N/NC(=O)COc2ccc3ccccc3c2Br)C1 8.99%, C/C(CC(=O)Nc1ccc2c(c1)OCCO2)=N\NC(=O)Cc1ccccc1 9.69%, CCN(C(=O)C(C)N1C(=O)/C(=C/c2ccco2)SC1=S)C1CCS(=O)(=O)C1 (centres undefined) 33.8%, CC(C(=O)Nc1ccc(O)cc1C(=O)O)N1C(=O)/C(=C\c2cccs2)SC1=S (centres undefined) 38.1%, O=C(CCCN1C(=O)/C(=C\c2ccco2)SC1=S)Nc1ccc2ccccc2c1 18.2%, O=C(CCCN1C(=O)/C(=C/c2cccs2)SC1=S)Nc1ccc(O)c(C(=O)O)c1 29.5%, Cc1ccc2nc(N3CCN(c4ccccc4)CC3)c(C=O)c(=O)n2c1 3.59%, CCn1cc(S(=O)(=O)CC(=O)N2CCc3ccccc32)c2ccccc21 16.3%, COCC(C)n1c(SCc2nc(N)nc(Nc3ccccc3C)n2)nc2ccccc2c1=O (centres undefined) 23%, COc1cccc(N2C(=O)/C(=C\c3cccs3)NC2=S)c1 24%, COc1cccc(/C=C2/C(=O)NN(c3ccccc3)C2=O)c1 26.6%, COc1cccc(/C=C2\C(=O)N(c3cccc(C)c3)C(=O)c3ccccc32)c1 11%, COc1cccc(NCc2ccc([N+](=O)[O-])s2)c1 20.9%, COc1ccc(NC(=O)CCNC(=O)c2ccco2)cc1OC 0.95%, O=C(O)C1CCCN1C(=O)Nc1ccccc1 (centres undefined) 4.07%, CN1CCN(CC(=O)O)CC1 17.9%, COc1ccc2c(c1)[nH]c1c(=O)n(CCC3=CCCCC3)cnc12 9.61%, CCOC(=O)N1CCC(Nc2ccc(N3C(=O)C4CCCCC4C3=O)cc2[N+](=O)[O-])CC1 (centres undefined) 10.6%, COc1ccc(C(=O)CCc2ccccc2)c(O)c1 7.01%, COC(=O)CCc1ccc(O)cc1 4.8%, Cc1ccsc1CNC(=O)c1c(-c2ccccc2)noc1C 2.94%, O=C1CNC(=S)N1CCCc1ccccc1 5.18%, O=C1CNC(=S)N1CCc1ccc(Cl)cc1 6.29%, COc1ccc(-c2cc(C(F)(F)F)nc(SCC(=O)NCCCN3CCOCC3)n2)cc1 9.25%, CN1C(=O)NC(c2ccc(O)cc2)C2=C1CN(c1ccccc1)C2=O (centres undefined) 6.82%, Cc1ccc(N2CC3=C(C2=O)C(c2ccccc2)NC(=O)N3C)cc1 (centres undefined) 5.38%, Cc1nnc2n(-c3ccccc3)c(=O)c3c4c(sc3n12)COC(C(C)C)C4 (centres undefined) 5.27%, CN1CCc2c(sc3c2c(=O)n(-c2ccccc2)c2n[nH]c(=S)n32)C1 25.6%, Cc1nnc2n(Cc3ccccc3)c(=O)c3c4c(sc3n12)COC(C(C)C)C4 (centres undefined) 7.22%, CSc1nnc2n(-c3ccc(C)cc3)c(=O)c3c4c(sc3n12)COC(C(C)C)C4 (centres undefined) 10.7%, O=C(O)c1nn2c(c1Br)NC(c1ccccc1)CC2C(F)(F)F (centres undefined) 3.96%, COc1ccc(C(=O)NNC(=O)C2CCCN(C3CC(=O)N(c4ccccc4)C3=O)C2)cc1 (centres undefined) 9.48%, C/C(=N/NC(=O)NC12CC3CC(CC(C3)C1)C2)c1ccccc1 6.61%, Cn1c(=O)c2c(ncn2CC(O)CNc2ccc(F)cc2)n(C)c1=O (centres undefined) 5.3%, Cc1ccc(NCC(O)Cn2cnc3c2c(=O)n(C)c(=O)n3C)cc1 (centres undefined) 16.6%, CCOC(=O)C1CCN(C(=S)Nc2ccccc2)CC1 11.3%, CCOC(=O)C1=C(C)NC(c2cccs2)C(=O)N1 (centres undefined) 6.75%, Cc1c(C(=O)OCC(C)C)[nH]c2c1C(=O)CC(c1cccs1)C2 (centres undefined) 22.8%, COc1ccccc1N/N=C/c1ccc2c(c1)OCO2 5.16%, CCN(CC)C(=O)Nc1ccccc1C 3.88%
